Several values for one entry are separate records, joined by “and”; a condition that tells them apart may be missing. Identical values can stand only once. This is part of a sample that, as a whole, favours compounds with a hit. Of some 83,000 tested, about 20% had one in any assay.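 In brief: 96-well plates, 48 h treatment, single concentration, percent growth endpoint.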 Activity calls are given as the source filed them. How the source made its calls: active means growth percent below 10; inactive means the rest.
system: MDA-MB-468 breast; test: NCI-60 one-dose screen, 48 h (100 = growth as untreated, 0 = no growth, -100 = all killed); conditions: 10 µM unless noted

SMILES | growth
CN1CCN(C(=O)[C@]23CCC(C)(C)C[C@H]2C2=CC[C@@H]4[C@@]5(C)C/C(=C/c6ccncc6)C(=O)C(C)(C)[C@@H]5CC[C@@]4(C)[C@]2(C)CC3)CC1 | 44.6% (inactive)
CCC(CC)N1C(=O)/C(=c2\sc3n(c2=O)C2C(NN=3)N(CC)C(=O)N2CC)c2ccccc21 (stereo not given) | 42.8% (inactive)
CCN1CCN(Cc2ccc(NC(=O)Nc3cccc(-n4ccc5c(NC(=O)c6ccccc6)nccc54)c3)cc2C(F)(F)F)CC1 | 20.2% (inactive)
N#Cc1cnn2c(-c3ccc(Cl)cc3)nc(NC3CC3)nc12 | 97% (inactive)
CCOC(=N)CC(=O)Nc1cccc(C)c1Cl | 90.8% (inactive)
CC(O)C(NC(=O)C1CCCN1C(=O)CNC(=O)C1CC(=O)NCC(=O)NC(Cc2c[nH]c3ccccc23)C(=O)NC(Cc2ccc(O)cc2)C(=O)NCC(=O)NC(CO)C(=O)NC(CCC(N)=O)C(=O)NC(Cc2c[nH]c3ccccc23)C(=O)N1)C(=O)NCC(=O)NC(CCC(N)=O)C(=O)NC(CCCNC(=N)N)C(=O)NC(CC(=O)O)C(=O)O (stereo not given) | 100% (inactive)
COc1cc(NCCCCCNC(C)C)c2ncccc2c1 | 87.6% (inactive) and 39.1% (inactive)
CCCC1OC(c2ccco2)OCC1CC (stereo not given) | 118% (inactive)
O=C(Nc1ccncc1)C(=O)c1cn(S(=O)(=O)c2cc(Cl)cc(Cl)c2)c2ccccc12 | 41.6% (inactive)
COc1ccccc1N1CCN(C(CNS(=O)(=O)c2ccc(Cl)cc2)c2cccnc2)CC1 (stereo not given) | 98.8% (inactive)
Cc1ccc2[nH]c(=O)c3c(c2c1)OC(N)=C(C#N)C31C(=O)c2cccc3cccc1c23 (stereo not given) | 95.1% (inactive)
CC(=O)O[C@H]1CC[C@]2(C)[C@H]3CC[C@@H]4[C@H]5[C@H](C(C)C)CC[C@]5(C(=O)OCC(CO)(CO)N=C(N)N)CC[C@@]4(C)[C@]3(C)CC[C@H]2C1(C)C | -25.5% (active)
CSCCC1NC(=O)C(C(C)=Nc2ccccc2)=C1O (stereo not given) | 109% (inactive)
c1ccc2c(c1)Cc1ccccc1N2CCN1CCCCC1 | 99.4% (inactive)
COc1cc2nc(SCc3cc(OC)c(OC)c(OC)c3)n(-c3ccccc3OC)c(=O)c2cc1OC | 97.9% (inactive)
CN1CCN(Cc2cc(NC(=O)c3cccc(C#Cc4cccc5[nH]nc(N)c45)c3)cc(C(F)(F)F)c2)CC1 | 10.8% (inactive)
S=C(Nc1ccc(C2=NCCN2)cc1)Nc1ccc(C2=NCCN2)cc1 | 67.6% (inactive)
COc1cc(-c2n/c(=C\c3c(O)[nH]c4ccc(Cl)cc34)cc3c2=Nc2ccccc2-3)cc(OC)c1OC | 30.5% (inactive)
O=C(/C=C/c1ccccn1)c1ccc(OCc2nnc(-c3ccc(Cl)cc3)o2)cc1 | -37.7% (active)
O=[N+]([O-])c1ccc(-c2ncc(-c3ccc(Br)cc3)o2)cc1 | 102% (inactive)

SMILES | growth
CC[C@@]12C=CCN3CC[C@]4(c5cc(NC(=O)COc6cc(OCC(=O)Nc7cc8c(cc7OC)N(C)[C@H]7[C@@](O)(C(=O)OC)[C@H](OC(C)=O)[C@]9(CC)C=CCN%10CC[C@]87[C@@H]%109)cc7oc(-c8ccccc8)cc(=O)c67)c(OC)cc5N(C)[C@@H]4[C@](O)(C(=O)OC)[C@H]1OC(C)=O)[C@H]32 | 72% (inactive)
O=C([O][Sn]([O]C(=O)c1ccccn1)([c]1ccccc1)[c]1ccccc1)c1ccccn1 | -23.8% (active)
Brc1ccc(-c2cn3ccnc3c(-c3ccc(Br)cc3)n2)cc1 | 33.2% (inactive)
COc1ccc(C(=O)OC2C(OC3C(O)COC(O[C@H]4C[C@H]5[C@@H]6CC=C7C[C@@H](O)CC[C@]7(C)[C@H]6CC[C@]5(C)[C@H]4[C@H](C)C(=O)CCC(C)C)C3OC(C)=O)OCC(O)C2O)cc1 (stereo not given in full) | -34.1% (active)
CCCCN(CCCC)CCCCCCCCCCO | 99.8% (inactive)
Clc1ccccc1/C=C/c1nn2c(-c3ccncc3)nnc2s1 | 97.4% (inactive)
O=C(NCc1cccnc1)c1cc(-c2csc3c(=O)cc(N4CCOCC4)oc23)cc2c1OCCO2 | 10.7% (inactive)
N=C(N)c1ccc(-c2ccc(-c3cncc4ccccc34)s2)cc1F | -90.6% (active)
Cn1cc(-c2nn3c(=O)cc(-c4ccccc4)nc3s2)c2cc(F)ccc21 | 38.9% (inactive)
COc1c2c(cc3c1C(=O)N[C@@H]1[C@@H](O)[C@@H](O)[C@H](O)C[C@@H]31)OCCO2 | 93.1% (inactive)
COc1cc(/C=C2\C(=O)N(CC(O)COc3cc(O)c4c(=O)cc(-c5ccccc5)oc4c3)c3ccccc32)cc(OC)c1O (stereo not given) | 74.3% (inactive)
O=C(NCCCNc1cc(-c2cn(-c3ccccc3)nc2-c2cccc(O)c2)ccn1)c1ccccc1 | -61% (active)
Nc1nc(N)c(-c2ccc(Cl)c(Cl)c2)c(CBr)n1 | 84% (inactive)
COc1ccc(N(C)c2ncnc3occ(C)c23)cc1 | 30.2% (inactive)
O=C(CCCCCCN1CC(=O)N2[C@H](c3ccc(Br)cc3)c3[nH]c4ccccc4c3C[C@@H]2C1=O)NO | 33.9% (inactive)
N=C(N)c1ccc(-c2ccc(-c3ccc(Cl)cn3)s2)cc1 | -28.2% (active)
Cc1csc(/N=C(N)/N=C(\N)c2cccs2)n1 | 120% (inactive)
N#Cc1ccc(-n2cnc(NC(=O)[C@H]3CCN(C#N)C3)c2)cc1 | -38.1% (active)
COc1cc(OC)c(/C=C/c2c3ccccc3cc[n+]2C)c(OC)c1 | -26.5% (active)
CN1CCN(CCC(=O)Nc2cccc(-n3cc(-c4ccncc4)c(-c4ccc(Cl)c(O)c4)n3)c2)CC1 | 12.7% (inactive)

Source: PubChem BioAssay (NCI)
